# Data: PubChem BioAssay AID588342 (National Center for Advancing Translational Sciences (NCATS), 2011)
# The campaign covered roughly 360,000 compounds. About 25,000 (6.9%) were called active. Roughly 9% stayed inconclusive and do not appear here. The list comes from a sample in which actives are over-represented; it also holds similar structures and randomly drawn compounds. A number with no mark means an inactive call. Calls come from the whole dose curve; as a rule, active = well fitted inhibition curve with a large enough effect; inconclusive = small, poorly fitted or top-dose-only effect; inactive = flat fitted curve, though single readings scatter.
# Target: Luciferin 4-monooxygenase (Photinus pyralis) (UniProt P08659)
# Sequence (P08659 whole entry, looked up): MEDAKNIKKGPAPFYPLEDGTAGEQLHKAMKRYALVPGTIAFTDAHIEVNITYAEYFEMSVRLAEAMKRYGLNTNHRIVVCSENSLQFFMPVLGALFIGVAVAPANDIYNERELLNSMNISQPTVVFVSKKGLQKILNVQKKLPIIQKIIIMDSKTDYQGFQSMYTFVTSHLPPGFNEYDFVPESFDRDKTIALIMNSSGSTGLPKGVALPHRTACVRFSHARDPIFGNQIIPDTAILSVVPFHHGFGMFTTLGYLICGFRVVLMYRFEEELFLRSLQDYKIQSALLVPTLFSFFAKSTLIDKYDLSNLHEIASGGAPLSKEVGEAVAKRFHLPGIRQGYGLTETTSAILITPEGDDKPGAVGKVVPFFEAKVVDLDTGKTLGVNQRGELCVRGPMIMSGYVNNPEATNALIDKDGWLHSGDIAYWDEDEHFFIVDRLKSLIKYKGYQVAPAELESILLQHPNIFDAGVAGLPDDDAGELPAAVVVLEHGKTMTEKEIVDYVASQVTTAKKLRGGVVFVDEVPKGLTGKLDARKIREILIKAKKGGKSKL
# Assay: qHTS profiling assay for firefly luciferase inhibitor/activator using purifed enzyme and Km concentrations of substrates (counterscreen for miR-21 project); note: nearly all actives have a fitted effect of over 55% in size;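 for activity change, negative = inhibition: plate controls were vehicle for no effect and reference inhibitor for full effect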
# Details: purified FLuc, luminescence inhibition; series mostly up to 57.5 µM; activity change, negative = inhibition: at the top concentration
# Source text: MLPCN Grant: 1 R21 NS059478-01 (miR-21 grant) Assay Provider: NCGC NCGC Assay Overview: Firefly (Photinus pyralis) luciferase is one of the most commonly used transcriptional reporters for a number of reasons. It is considered one of the more dynamically responsive reporters -that is, responsive to changes in reporter transcription - as it requires no post-translational modifications and is enzymatically active directly after protein synthesis (Wood, 1998). Additionally, the half-life of the luciferase protein is short relative to other reporter-gene products (Wood, 1995). Whereas reporters with long half-lives potentially allow for increased signal due to accumulation of reporter-gene product, once accumulated in the cell, dynamic changes in reporter-gene expression may be difficult to detect(Fan and Wood, 2007; Almond et al., 2004). It has been shown that wild-type P. pyralis luciferase has a half-life of approximately […] hours in mammalian cells (Thompson et al., 1991). Firefly luciferase reporter-gene assays are also generally considered one of the most sensitive assay types (Wood, 1995; Wood, 1998). Although light produced in a bioluminescence reaction is of lower intensity than that produced during fluorescence emission, this is offset by little to no background light inherent to luminescent assays. Thus the luciferase reporter can be expressed at much lower levels than fluorescent proteins while still providing robust signal. # However, it was initially observed, in 1991, by Thompson et al., that compounds that resemble the substrates of firefly luciferase (FLuc) can act as competitive inhibitors of the enzyme, and that these compounds, upon interaction with luciferase in the cell, can actually stabilize the protein and increase its half-life. Accumulated intracellular FLuc protein can be measured as an increase in luminescence signal, upon addition of detection reagents (which contain high concentrations of FLuc substrates) commonly used in high-throughput screening. In cell-based reporter gene assays that use FLuc as the reporter gene to quantitate the potential influence of a given compound against the target biology, this apparent increase in luminescence can mistakenly be interpreted as identification of a compound that is active against the target of interest. This is the case for the miR-21 FLuc reporter gene assay used to identify inhibitors of the miR-21 pathway (PubChem AID 2289) - compounds of interest will inhibit miR-21 biogenesis/expression or activity, and are identified by causing an increase in luminescence, due to increased FLuc translation. However, FLuc inhibitory compounds that stabilize the FLuc protein will give an identical read-out, making it difficult to distinguish compounds that are active against the target from those active against FLuc. Previous profiling work to determine the prevalence of compounds that affect FLuc enzymatic activity (PubChem AID 411) identified that ~3% of the MLSMR library (then at ~72K) inhibited FLuc. […] Since the MLSMR had grown to ~350K compounds, and since it was expected that a significant percentage of compounds found active in the miR-21 FLuc assay would be FLuc inhibitors, the library was screened for activity against FLuc using a biochemical assay of purified FLuc and KM concentrations of FLuc substrates (D-luciferin and ATP).
# NCGC Assay Protocol Summary: Reagents: 50mM Tris acetate, pH 7.5; 10mM Mg acetate; 10uM D-luciferin (Sigma #L9504); 10uM ATP; 0.01% Tween-20; 0.05% BSA; 10nM P. pyralis luciferase (Sigma #L9506) Control compounds used were two known firefly luciferase inhibitors (compounds (2) and (5) in Auld et al., 2010), and DMSO. […]
SMILES,"activity change, negative = inhibition",Potency
COc1ccc(-c2csc(Nc3ccc(O)cc3)n2)cc1,,1.35 µM (active)
Cc1ccc(NC(=O)CCNC(=O)c2ccc([N+](=O)[O-])cc2)cc1S(=O)(=O)N1CCOCC1,4.27%,
Nc1c(Cl)cc(S(N)(=O)=O)cc1S(N)(=O)=O,1.02%,
Cc1cc(Nc2ccc(N3CCOCC3)cc2)c2cccc(C)c2n1,-2.45%,
CCOC(=O)c1c(NC(=O)c2ccc(N3CCOCC3)c([N+](=O)[O-])c2)sc(C)c1C,0.104%,
Cc1ccc(OCCSc2nc3ccc(NC(=O)COc4ccc(C)cc4)cc3s2)cc1,1.87%,
COc1ccc(N2CCN(S(=O)(=O)c3ccc(-c4coc(C)n4)cc3)CC2)cc1,3.39%,
CCN(CC)S(=O)(=O)c1ccc(NC(=O)CN(c2cccc(F)c2)S(C)(=O)=O)cc1,1.16%,
CC1CCc2noc(NC(=O)c3ccc([N+](=O)[O-])cc3)c2C1 (stereo unspecified),-12%,
CCC(=O)OCCNc1nc(-c2ccccc2)nc2ccccc12,-4.01%,
COc1ccc2nc(NC(=O)c3ccc(Br)s3)sc2c1,,3.01 µM (active)
CNC(=O)c1ccc(-c2nc(CN3CCc4ccccc43)c(C)o2)cc1,-0.293%,
C=CCn1c(SCc2c(C)noc2C)nc2sc3c(c2c1=O)CCC(C)C3 (stereo unspecified),5.75%,
CC(C)c1ccc(OCC(=O)N(Cc2ccc(N(C)C)cc2)C2CCS(=O)(=O)C2)cc1 (stereo unspecified),-0.839%,
CN(CC(=O)Nc1cccc(C(F)(F)F)c1)S(=O)(=O)c1cccs1,-12%,
C=CCN1C(=O)C(Cc2cccc(Cl)c2)S/C1=N/N=C/c1ccco1 (stereo unspecified),1.23%,
NS(=O)(=O)c1cccc(NC(=O)COC(=O)/C=C/c2ccco2)c1,-5.38%,
COc1ccc(-n2nc(C(=O)NCC(=O)N3CCN(c4ccccc4OC)CC3)c3ccccc3c2=O)c(OC)c1,,1.69 µM (active)
COc1cc2nc(NCC(C)c3ccccc3)n3nc(-c4ccccc4)nc3c2cc1OC (stereo unspecified),0.207%,
COc1ccccc1C(=O)NCCC(=O)N(C)Cc1cccnc1,-1.3%,
CN(C)S(=O)(=O)c1cccc(C(=O)OCC(=O)N2CCCC2=O)c1,0.332%,
Cn1nnnc1SCCNCc1ccc(Cl)c(Cl)c1,-6.85%,

SMILES,"activity change, negative = inhibition",Potency
CCC(C)NC(=O)CCCc1ccccc1 (stereo unspecified),-14.1%,
CNc1nc2c(C)cccn2c(=O)c1C=Nc1ccc(OC)cc1,,12 µM (active)
COc1ccc(OC)c(NC(=O)Cn2c(=O)n(Cc3ccccc3)c(=O)c3ccccc32)c1,-0.577%,
CCCCN(Cc1ccccc1)C(=O)C1CCN(Cc2sccc2C)CC1,-2.08%,
Cc1ccc(CCNC(=O)c2ccc3c(c2)nc2n3CCC(C)C2)cc1 (stereo unspecified),-11.4%,
CN(C)CCCN(C(=O)c1ccc(S(=O)(=O)N2CCCCCC2)cc1)c1nc2ccc(Br)cc2s1,1.44%,
COc1ccc(C2=NS(=O)(=O)N(C)C(C(=O)N(C)Cc3ccccc3)=C2)cc1,2.04%,
CC(=O)N1CCCc2ccc(NS(=O)(=O)c3ccc(F)cc3F)cc21,-3.32%,
CC(=O)N1CCCc2cc(S(=O)(=O)Nc3ccc(Cl)cc3F)ccc21,-13.7%,
CSc1ccccc1NC(=O)COC(=O)CCCOc1ccc(C)cc1,-0.833%,
Cc1ccc(OC(=O)CSc2nnc(-c3cccs3)o2)cc1,-2.44%,
COc1ccc(Cn2cc(C(=O)c3ccc(C)cc3)c(=O)c3cc(OC)c(OC)cc32)cc1,-2.14%,
O=C1/C(=C/c2cccs2)SC(=S)N1C1CCS(=O)(=O)C1 (stereo unspecified),-10.5%,
Cc1cccc(NC(=O)Nc2cccc(Oc3c(F)c(F)c(F)c(F)c3F)c2)c1,-1.28%,
Fc1ccc(CSc2nc(NCc3ccccc3)c3ccccc3n2)cc1,4.76%,
Cc1ccc(S(=O)(=O)N(CC(=O)Nc2ccc(Cl)cc2Cl)c2ccccc2C)cc1,-2.42%,
CC(=O)c1cccc(Nc2ccc3cc(S(=O)(=O)N4CCC(C)CC4)ccc3n2)c1,0.763%,
CC1CCN(c2nc3ccc(C(=O)N4CCN(c5ccccc5)CC4)cc3s2)CC1,,23.9 µM (active)
CCN1CCN(c2ncnc3c2cnn3-c2ccc(C)c(C)c2)CC1,,9.53 µM (active)
CCOC(=O)c1cccc(NS(=O)(=O)c2cc(-c3cnc(C)o3)ccc2OC)c1,-15.8%,
CCOc1ccc(C2C(C(=O)Nc3ccc(Cl)cc3)=C(C)Nc3nc(C(F)(F)F)nn32)cc1 (stereo unspecified),1.24%,
COc1ccc(NC(=O)C2CCN(c3ccc(Sc4ccc(C)cc4)nn3)CC2)c(OC)c1,4.7%,

SMILES,"activity change, negative = inhibition",Potency
COc1ccc(OC)c(CNC(=O)CN2C(=O)CCn3nc(-c4cn(C)c5ccccc45)cc32)c1,0.0113%,
CCCCn1c(=O)c2oc3ccccc3c2n(CC(=O)Nc2ccccc2OC)c1=O,-0.61%,
CCCCOC(=O)Nc1nnc(CC(=O)NCc2ccccc2)s1,0.516%,
C1=C(CCNc2ncnc3c2cnn3-c2ccccc2)CCCC1,,3.38 µM (active)
CCCc1ccc(C(=O)COC(=O)CN2C(=O)NC3(CCCCC3C)C2=O)cc1 (stereo unspecified),,26.9 µM (active)
Cc1[nH]c2ccccc2c1/C=N\NC(=O)Cn1nnc(-c2ccccc2)n1,-1.23%,
CC1(C)O[C@@H]2[C@H](O1)[C@@H](CO)O[C@H]2n1c(N2CCCCC2)nc2c(N)ncnc21,-1.84%,
CCOC(=O)c1c(NC(=O)/C=C/c2ccco2)sc(C)c1C,-11%,
Cn1cccc1/C=N/NC(=O)c1ccc(OC(F)(F)C(F)F)cc1,,12 µM (active)
O=C(Nc1n[nH]c(C(F)(F)F)n1)c1cccs1,2.94%,
C=CCNC(=O)/C=C/c1ccc(C(C)C)cc1,,19 µM (active)
CC(OC(=O)c1ccc2ccccc2n1)C(=O)c1ccccc1 (stereo unspecified),,0.953 µM (active)
COc1ccc(OC)c(C(O)c2nc3ccccc3n2C)c1 (stereo unspecified),1.76%,
COC(C(=O)Nc1ccc(C(C)=O)cc1)c1ccccc1 (stereo unspecified),-2.83%,
O=C(Nc1cccc2cccnc12)c1cccc(Cl)c1,,15.1 µM (active)
COCCn1c(C)cc(C(=O)CSc2ncnc3sc4c(c23)CCC4)c1C,8.69% [at 2.3 µM],
CN1c2ccc(Cl)cc2-c2nc(SCC(=O)Nc3cc(F)ccc3F)ncc2S1(=O)=O,-11.9%,
CCCc1cc(=S)n2c([nH]c3ccccc32)c1C#N,,19 µM (active)
CCN(CC)c1ccc(C(=O)OCC(=O)c2ccco2)cc1,,15.1 µM (active)
COc1ccc(-c2nc(CN3CCC(C(=O)NCCN(CC(C)C)CC(C)C)CC3)c(C)o2)cc1OC,-5.23%,
CCN(c1cccc(C)c1)S(=O)(=O)c1ccc(-c2coc(C)n2)cc1,-0.211%,
O=C(CCc1ccccc1)Nc1nn[nH]n1,0.606%,
